Tests used:
Settings in all cases: concentration: 1 μM, replicates: in singlicate; n = 1
PIK3CG = tested on: PIK3CG
PIK4CB = tested on: T1, PIK4CB
T1 construct: gene PI4KB

PIKFYVE = tested on: PIKFYVE
PIM1 = tested on: PIM1
PIM2 = tested on: PIM2
PIM3 = tested on: PIM3
PIP5K1A = tested on: PIP5K1A
PIP5K1C = tested on: PIP5K1C
PIP5K2B = tested on: PIP5K2B
PIP5K2C = tested on: T2, PIP5K2C
T2 construct: gene PIP4K2C

PKAC-alpha = tested on: T3, PKAC-alpha
T3 construct: gene PRKACA

PKAC-beta = tested on: T4, PKAC-beta
T4 construct: gene PRKACB

PKMYT1 = tested on: PKMYT1
PKN1 = tested on: PKN1
PKN2 = tested on: PKN2
PLK1 = tested on: PLK1
PLK2 = tested on: PLK2
PLK3 = tested on: PLK3
PLK4 = tested on: PLK4
PRKCD = tested on: PRKCD
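Note: KINOMEscan kinase panel screen.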

`CCC(=O)c1c(-c2ccccc2)c2cc(Cl)ccc2c(=O)n1Cc1cc(S(C)(=O)=O)n(CC(N)=O)n1` was tested, and the “%Inh” value (PIK3CG) was 0%, the “%Inh” value (PIK4CB) was 0% and the “%Inh” value (PIKFYVE) was 17%. For the same compound, the “%Inh” value (PIM1) was 18%, the “%Inh” value (PIM2) was 2% and the “%Inh” value (PIM3) was 9%. For the same compound, the “%Inh” value (PIP5K1A) was 0%, the “%Inh” value (PIP5K1C) was 33% and the “%Inh” value (PIP5K2B) was 8%. The “%Inh” value (PIP5K2C) was 19%, the “%Inh” value (PKAC-alpha) was 0% and the “%Inh” value (PKAC-beta) was 0%. For the same compound, the “%Inh” value (PKMYT1) was 0%, the “%Inh” value (PKN1) was 1% and the “%Inh” value (PKN2) was 8%. The “%Inh” value (PLK1) was 0%, the “%Inh” value (PLK2) was 0% and the “%Inh” value (PLK3) was 0%. For the same compound, the “%Inh” value (PLK4) was 0% and the “%Inh” value (PRKCD) was 6%.
With `Cc1ccccc1COc1cc(-n2cnc3cc(Cl)ccc32)sc1C(N)=O` [GW813349] the “%Inh” value (PIK3CG) was 24%, the “%Inh” value (PIK4CB) was 0% and the “%Inh” value (PIKFYVE) was 0%. For the same compound, the “%Inh” value (PIM1) was 2%, the “%Inh” value (PIM2) was 18% and the “%Inh” value (PIM3) was 0%. For the same compound, the “%Inh” value (PIP5K1A) was 24%, the “%Inh” value (PIP5K1C) was 37% and the “%Inh” value (PIP5K2B) was 0%. The “%Inh” value (PIP5K2C) was 24%, the “%Inh” value (PKAC-alpha) was 0% and the “%Inh” value (PKAC-beta) was 21%. For the same compound, the “%Inh” value (PKMYT1) was 0%, the “%Inh” value (PKN1) was 7% and the “%Inh” value (PKN2) was 0%. For the same compound, the “%Inh” value (PLK1) was 97%, the “%Inh” value (PLK2) was 92.4% and the “%Inh” value (PLK3) was 92.8%. For the same compound, the “%Inh” value (PLK4) was 2% and the “%Inh” value (PRKCD) was 12%.
In the case of `CCC(=O)c1c(-c2ccccc2)c2cc(Cl)ccc2c(=O)n1Cc1cc(S(C)(=O)=O)n(CCC(C)(C)O)n1`, the “%Inh” value (PIK3CG) is reported as 17%, the “%Inh” value (PIK4CB) is reported as 0% and the “%Inh” value (PIKFYVE) is reported as 0%. The “%Inh” value (PIM1) was 15%, the “%Inh” value (PIM2) was 2% and the “%Inh” value (PIM3) was 16%. For the same compound, the “%Inh” value (PIP5K1A) was 0%, the “%Inh” value (PIP5K1C) was 0% and the “%Inh” value (PIP5K2B) was 20%. For the same compound, the “%Inh” value (PIP5K2C) was 0%, the “%Inh” value (PKAC-alpha) was 0% and the “%Inh” value (PKAC-beta) was 0%. The “%Inh” value (PKMYT1) was 0%, the “%Inh” value (PKN1) was 0% and the “%Inh” value (PKN2) was 0%. The “%Inh” value (PLK1) was 0%, the “%Inh” value (PLK2) was 0% and the “%Inh” value (PLK3) was 8%. For the same compound, the “%Inh” value (PLK4) was 24% and the “%Inh” value (PRKCD) was 0%.
For `FC(F)(F)c1ccc(-c2ncn(CCCN3CCOCC3)c2-c2ccncc2)cc1` [SB-217780], the “%Inh” value (PIK3CG) was 34%, the “%Inh” value (PIK4CB) was 0% and the “%Inh” value (PIKFYVE) was 0%. The “%Inh” value (PIM1) was 15%, the “%Inh” value (PIM2) was 0% and the “%Inh” value (PIM3) was 13%. For the same compound, the “%Inh” value (PIP5K1A) was 0%, the “%Inh” value (PIP5K1C) was 36% and the “%Inh” value (PIP5K2B) was 0%. The “%Inh” value (PIP5K2C) was 27%, the “%Inh” value (PKAC-alpha) was 0% and the “%Inh” value (PKAC-beta) was 10%. For the same compound, the “%Inh” value (PKMYT1) was 0%, the “%Inh” value (PKN1) was 43% and the “%Inh” value (PKN2) was 48%. The “%Inh” value (PLK1) was 5%, the “%Inh” value (PLK2) was 0% and the “%Inh” value (PLK3) was 0%. The “%Inh” value (PLK4) was 3% and the “%Inh” value (PRKCD) was 87%.
With `CCC(=O)c1c(-c2ccccc2)c2cc(Cl)ccc2c(=O)n1Cc1cc(C(=O)NC2CC2)n(C)n1` the “%Inh” value (PIK3CG) was 0%, the “%Inh” value (PIK4CB) was 0% and the “%Inh” value (PIKFYVE) was 25%. The “%Inh” value (PIM1) was 0%, the “%Inh” value (PIM2) was 0% and the “%Inh” value (PIM3) was 11%. For the same compound, the “%Inh” value (PIP5K1A) was 0%, the “%Inh” value (PIP5K1C) was 0% and the “%Inh” value (PIP5K2B) was 32%. The “%Inh” value (PIP5K2C) was 12%, the “%Inh” value (PKAC-alpha) was 0% and the “%Inh” value (PKAC-beta) was 0%. For the same compound, the “%Inh” value (PKMYT1) was 5%, the “%Inh” value (PKN1) was 0% and the “%Inh” value (PKN2) was 0%. The “%Inh” value (PLK1) was 0%, the “%Inh” value (PLK2) was 2% and the “%Inh” value (PLK3) was 7%. For the same compound, the “%Inh” value (PLK4) was 10% and the “%Inh” value (PRKCD) was 8%.
With `OCCCNc1nccc(-c2c(-c3cccc(C(F)(F)F)c3)nn3cc(C(F)(F)F)ccc23)n1` [GW630813] the “%Inh” value (PIK3CG) was 0%, the “%Inh” value (PIK4CB) was 0% and the “%Inh” value (PIKFYVE) was 0%. For the same compound, the “%Inh” value (PIM1) was 9%, the “%Inh” value (PIM2) was 0% and the “%Inh” value (PIM3) was 0%. For the same compound, the “%Inh” value (PIP5K1A) was 30%, the “%Inh” value (PIP5K1C) was 66% and the “%Inh” value (PIP5K2B) was 2%. For the same compound, the “%Inh” value (PIP5K2C) was 38%, the “%Inh” value (PKAC-alpha) was 0% and the “%Inh” value (PKAC-beta) was 0%. For the same compound, the “%Inh” value (PKMYT1) was 0%, the “%Inh” value (PKN1) was 0% and the “%Inh” value (PKN2) was 0%. For the same compound, the “%Inh” value (PLK1) was 0%, the “%Inh” value (PLK2) was 0% and the “%Inh” value (PLK3) was 0%. For the same compound, the “%Inh” value (PLK4) was 12% and the “%Inh” value (PRKCD) was 0%.
In the case of `C[C@@H]1CC[C@H](C(=O)NC2CCCCC2)CN1c1cc(-c2ccc3c(N)n[nH]c3c2)nc(N)n1` [GSK2291363], the “%Inh” value (PIK3CG) is reported as 0%, the “%Inh” value (PIK4CB) is reported as 0% and the “%Inh” value (PIKFYVE) is reported as 0%. The “%Inh” value (PIM1) was 22%, the “%Inh” value (PIM2) was 0% and the “%Inh” value (PIM3) was 8%. The “%Inh” value (PIP5K1A) was 100%, the “%Inh” value (PIP5K1C) was 53% and the “%Inh” value (PIP5K2B) was 52%. For the same compound, the “%Inh” value (PIP5K2C) was 30%, the “%Inh” value (PKAC-alpha) was 32% and the “%Inh” value (PKAC-beta) was 18%. For the same compound, the “%Inh” value (PKMYT1) was 6%, the “%Inh” value (PKN1) was 0% and the “%Inh” value (PKN2) was 0%. The “%Inh” value (PLK1) was 8%, the “%Inh” value (PLK2) was 0% and the “%Inh” value (PLK3) was 0%. The “%Inh” value (PLK4) was 0% and the “%Inh” value (PRKCD) was 8%.
In the case of `O=C(Nc1n[nH]c2nc(-c3ccccc3)c(Cl)cc12)C1CC1` [SB-734909], the “%Inh” value (PIK3CG) is reported as 45%, the “%Inh” value (PIK4CB) is reported as 2% and the “%Inh” value (PIKFYVE) is reported as 0%. For the same compound, the “%Inh” value (PIM1) was 0%, the “%Inh” value (PIM2) was 3% and the “%Inh” value (PIM3) was 1%. For the same compound, the “%Inh” value (PIP5K1A) was 8%, the “%Inh” value (PIP5K1C) was 38% and the “%Inh” value (PIP5K2B) was 13%. For the same compound, the “%Inh” value (PIP5K2C) was 14%, the “%Inh” value (PKAC-alpha) was 0% and the “%Inh” value (PKAC-beta) was 0%. The “%Inh” value (PKMYT1) was 16%, the “%Inh” value (PKN1) was 45% and the “%Inh” value (PKN2) was 0%. The “%Inh” value (PLK1) was 24%, the “%Inh” value (PLK2) was 0% and the “%Inh” value (PLK3) was 13%. For the same compound, the “%Inh” value (PLK4) was 29% and the “%Inh” value (PRKCD) was 2%.
For `CCC(=O)c1c(-c2ccccc2)c2cc(Cl)ccc2c(=O)n1Cc1ccc(C(=O)O)cc1`, the “%Inh” value (PIK3CG) was 0%, the “%Inh” value (PIK4CB) was 0% and the “%Inh” value (PIKFYVE) was 0%. The “%Inh” value (PIM1) was 0%, the “%Inh” value (PIM2) was 0% and the “%Inh” value (PIM3) was 0%. For the same compound, the “%Inh” value (PIP5K1A) was 18%, the “%Inh” value (PIP5K1C) was 15% and the “%Inh” value (PIP5K2B) was 0%. For the same compound, the “%Inh” value (PIP5K2C) was 16%, the “%Inh” value (PKAC-alpha) was 0% and the “%Inh” value (PKAC-beta) was 0%. The “%Inh” value (PKMYT1) was 1%, the “%Inh” value (PKN1) was 0% and the “%Inh” value (PKN2) was 0%. The “%Inh” value (PLK1) was 0%, the “%Inh” value (PLK2) was 7% and the “%Inh” value (PLK3) was 0%. For the same compound, the “%Inh” value (PLK4) was 0% and the “%Inh” value (PRKCD) was 0%.
With `Cc1ccc(Oc2ccc(Nc3ncnc4cc[nH]c34)cc2C)cn1` the “%Inh” value (PIK3CG) was 7%, the “%Inh” value (PIK4CB) was 42% and the “%Inh” value (PIKFYVE) was 1%. The “%Inh” value (PIM1) was 41%, the “%Inh” value (PIM2) was 7% and the “%Inh” value (PIM3) was 36%. For the same compound, the “%Inh” value (PIP5K1A) was 7%, the “%Inh” value (PIP5K1C) was 0% and the “%Inh” value (PIP5K2B) was 0%. For the same compound, the “%Inh” value (PIP5K2C) was 0%, the “%Inh” value (PKAC-alpha) was 19% and the “%Inh” value (PKAC-beta) was 0%. The “%Inh” value (PKMYT1) was 8%, the “%Inh” value (PKN1) was 50% and the “%Inh” value (PKN2) was 0%. The “%Inh” value (PLK1) was 50%, the “%Inh” value (PLK2) was 12% and the “%Inh” value (PLK3) was 11%. The “%Inh” value (PLK4) was 20% and the “%Inh” value (PRKCD) was 5%.

— paper PMC5540273 (PLoS ONE, 2017)
